PubChem BioAssay (Tox21)
Inconclusive results are not listed. The source made the active and inactive calls. Unless noted, calls follow the shape of the full dose curve.

Key:
[1] = qHTS assay to identify small molecule agonists of the peroxisome proliferator-activated receptor delta (PPARd) signaling pathway - cell viability counter screen (AID 743211; active = well fitted curve in the direction sought with a large enough effect in the repeat runs; an effect the other way counts as inactive or inconclusive; also: nearly all actives have a fitted effect of over 55% in size)
Outline: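 Viability was measured as CellTiter-Glo luminescence (30 min, room temperature) in the same wells as the beta-lactamase readout. GeneBLAzer PPARd UAS-bla HEK293H cells received compound after 5 h plating and were incubated 17 h at 37 C.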

[2] = biological target: Peroxisome proliferator-activated receptor delta (Homo sapiens) (UniProt Q03181); assay: qHTS assay to identify small molecule agonists of the peroxisome proliferator-activated receptor delta (PPARd) signaling pathway (AID 743212)
Chain of Peroxisome proliferator-activated receptor delta (Homo sapiens) (Q03181 whole entry, looked up): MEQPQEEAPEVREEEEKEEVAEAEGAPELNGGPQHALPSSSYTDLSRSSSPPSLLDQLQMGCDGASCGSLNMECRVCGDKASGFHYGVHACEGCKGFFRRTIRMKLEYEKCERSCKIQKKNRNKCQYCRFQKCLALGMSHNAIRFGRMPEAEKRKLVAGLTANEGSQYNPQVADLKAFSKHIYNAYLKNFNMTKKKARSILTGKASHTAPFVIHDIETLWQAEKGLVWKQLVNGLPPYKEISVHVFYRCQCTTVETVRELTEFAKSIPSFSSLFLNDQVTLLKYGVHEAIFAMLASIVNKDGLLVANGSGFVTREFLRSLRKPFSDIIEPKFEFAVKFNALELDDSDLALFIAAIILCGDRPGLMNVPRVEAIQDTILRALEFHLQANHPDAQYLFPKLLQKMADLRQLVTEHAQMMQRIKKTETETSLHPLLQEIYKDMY
Outline: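 A PPARd-bla HEK293H line with beta-lactamase under an Upstream Activator Sequence is treated with compounds at 37 C. Substrate loading for 2 h at room temperature precedes the fluorescence measurement.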

[3] = qHTS assay to identify small molecule antagonists of the peroxisome proliferator-activated receptor delta (PPARd) signaling pathway - cell viability counter screen (AID 743213; active = well fitted curve in the direction sought with a large enough effect in the repeat runs; an effect the other way counts as inactive or inconclusive; also: nearly all actives have a fitted effect of over 50% in size)
Outline: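 Luminescence from CellTiter-Glo, added after the bla read and incubated 30 min at room temperature, gives viability of HEK293H PPARd-bla cells exposed to compounds for 17 h at 37 C with 300 nM L165041.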

[4] = biological target: Peroxisome proliferator-activated receptor delta (Homo sapiens) (UniProt Q03181); assay: qHTS assay to identify small molecule antagonists of the peroxisome proliferator-activated receptor delta (PPARd) signaling pathway (AID 743215; active = well fitted inhibition curve with a large enough effect in the signal ratio in the repeat runs, not every such curve was filed as active; the % refers to the signal ratio;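 also: cells stimulated with agonist L165041 at 300 nM final during compound exposure; series mostly up to about 62 µM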)
Outline: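 PPARd-bla HEK293H cells (UAS-bla reporter) preincubated 5 h, then given compound plus 300 nM final L165041 agonist for 17 h at 37 C. Beta-lactamase activity read by LiveBLAzer B/G FRET substrate fluorescence after 2 h at room temperature.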

[5] = biological target: Bile acid receptor (Homo sapiens) (UniProt Q96RI1); assay: qHTS assay to identify small molecule antagonists of the farnesoid-X-receptor (FXR) signaling pathway (AID 743217; active = well fitted inhibition curve with a large enough effect in the signal ratio in the repeat runs, not every such curve was filed as active; the % refers to the signal ratio)
Chain of Bile acid receptor (Homo sapiens) (Q96RI1 whole entry, looked up): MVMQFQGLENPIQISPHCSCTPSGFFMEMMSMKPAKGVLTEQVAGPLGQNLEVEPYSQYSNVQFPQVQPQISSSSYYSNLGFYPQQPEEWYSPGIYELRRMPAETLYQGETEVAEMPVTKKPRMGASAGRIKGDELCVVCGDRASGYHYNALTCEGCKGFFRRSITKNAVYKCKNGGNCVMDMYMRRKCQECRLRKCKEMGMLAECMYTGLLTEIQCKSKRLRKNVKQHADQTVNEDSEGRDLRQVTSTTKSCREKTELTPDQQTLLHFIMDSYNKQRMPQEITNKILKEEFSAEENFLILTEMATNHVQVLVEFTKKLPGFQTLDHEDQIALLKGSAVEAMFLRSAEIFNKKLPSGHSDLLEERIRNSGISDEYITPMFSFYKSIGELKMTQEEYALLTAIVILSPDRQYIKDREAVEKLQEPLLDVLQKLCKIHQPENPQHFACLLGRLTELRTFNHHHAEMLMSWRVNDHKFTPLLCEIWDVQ
Outline: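 FXR-UAS-bla HEK 293T cells (beta-lactamase reporter) given compound plus chenodeoxycholic acid (50 uM final), 16 h at 37C. LiveBLAzer B/G FRET substrate added for 2 h at room temperature; fluorescence read.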

[6] = qHTS assay to identify small molecule agonists of the farnesoid-X-receptor (FXR) signaling pathway - cell viability counter screen (AID 743218; active = well fitted curve in the direction sought with a large enough effect in the repeat runs; an effect the other way counts as inactive or inconclusive; also: nearly all actives have a fitted effect of over 45% in size)
Outline: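 FXR-UAS-bla HEK 293T cells exposed to compounds for 16 h at 37C. Cytotoxicity read in the same wells by CellTiter-Glo luminescence after 30 min at room temperature, following the beta-lactamase FRET read.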

[7] = biological target: Bile acid receptor (Homo sapiens) (UniProt Q96RI1); assay: qHTS assay to identify small molecule agonists of the farnesoid-X-receptor (FXR) signaling pathway (AID 743220; active = well fitted activation curve with a large enough effect in the signal ratio in the repeat runs, not every such curve was filed as active; the % refers to the signal ratio)
Outline: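 Beta-lactamase reporter under UAS control in GeneBLAzer FXR HEK 293T cells (5000/well) measured with LiveBLAzer FRET substrate after 2 h at room temperature. Compound exposure lasted 16 h at 37C.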

[8] = qHTS assay to identify small molecule antagonists of the farnesoid-X-receptor (FXR) signaling pathway - cell viability counter screen (AID 743221; active = well fitted cell-killing curve with a large enough effect in the repeat runs, not every such curve was filed as active; also: nearly all actives have a fitted effect of over 50% in size)
Outline: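 Cytotoxicity counter screen run in the FXR-bla reporter wells: HEK 293T cells exposed to compound with 50 uM (final) chenodeoxycholic acid for 16 h, 37 C, then viability measured by CellTiter-Glo luminescence after 30 min, room temperature.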

[9] = qHTS assay to identify small molecule antagonists of the vitamin D receptor (VDR) signaling pathway - cell viability counter screen (AID 743225; active = well fitted curve in the direction sought with a large enough effect in the repeat runs; an effect the other way counts as inactive or inconclusive; also: nearly all actives have a fitted effect of over 50% in size)
Outline: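 Cytotoxicity counter screen read by CellTiter-Glo luminescence (30 min, room temperature) in the same wells as the VDR-bla antagonist readout. HEK 293T VDR-UAS-bla cells had 16 h at 37C with compound and 3 nM (final) 1-alpha,25-dihydroxyvitamin D3, then 2 h with FRET substrate.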

[10] = qHTS assay to identify small molecule agonists of the NFkB signaling pathway (AID 1159509; active = well fitted curve in the direction sought with a large enough effect in the signal ratio in the repeat runs, not every such curve was filed as active; the % refers to the signal ratio; also: series mostly up to about 61 µM)
Outline: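 ME-180 NFkB-bla, 2,000 cells/well, overnight plating; cpd pinned in DMSO, 5 h 37 C; B/G FRET substrate 1.5 h RT; ex 405, em 460/530 nm.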

[11] = qHTS assay to identify small molecule agonists of the NFkB signaling pathway - cell viability counter screen (AID 1159515); also: series mostly up to about 61 µM; nearly all actives have a fitted effect of over 55% in size
Outline: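 NFkB-bla ME-180 cells, 2,000/well, plated overnight at 37 C; compound added for 5 hr at 37 C. Viability read in the same wells as the bla reporter, by CellTiter-Glo luminescence after 30 min at room temperature.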

[12] = qHTS assay to identify small molecule agonists of the endoplasmic reticulum stress response signaling pathway (AID 1159516; active = well fitted activation curve with a large enough effect in the signal ratio in the repeat runs, not every such curve was filed as active; the % refers to the signal ratio)
Outline: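 CellSensor ESRE-bla HeLa cells, 1,500 per well, plated overnight, then exposed to compounds for 5 hr at 37 C. Beta-lactamase reporter read with LiveBLAzer B/G FRET substrate after 2 hr at room temperature, 405 nm excitation, 460 and 530 nm emission.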

[13] = qHTS assay to identify small molecule agonists of the endoplasmic reticulum stress response signaling pathway - cell viability counter screen (AID 1159517);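 also: HeLa cells carrying an ER stress response element beta-lactamase reporter; series mostly up to about 61 µM; nearly all actives have a fitted effect of over 50% in size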
Outline: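 CellTiter-Glo was added to wells already read for beta-lactamase FRET, and luminescence was recorded 30 min later. Cells: ESRE-bla HeLa, 1,500 per well, compound exposure 5 hr at 37 C.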

[14] = biological target: Nuclear receptor ROR-gamma (Homo sapiens) (UniProt P51449); assay: qHTS assay to identify small molecule antagonists of the retinoid-related orphan receptor gamma (ROR-gamma) signaling pathway (AID 1159521; active = well fitted curve in the direction sought with a large enough effect in the repeat runs; an effect the other way counts as inactive or inconclusive)
Outline: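 Antagonist read-out: drop in luminescence (ONE-Glo) from an RORE-LUC reporter in CHO cells with doxycycline-inducible ROR-gamma; 2 hr compound pretreatment, 1 uM doxycycline, 16 hr incubation at 37 C.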

[15] = qHTS assay to identify small molecule agonists of the AP-1 signaling pathway - cell viability counter screen (AID 1159525); also: nearly all actives have a fitted effect of over 55% in size
Outline: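 ME-180 AP-1-bla, 2500 cells/well, Opti-MEM + 0.5% dialyzed FBS; overnight 37 °C; cpd 15-pt titration, 5 h 37 °C; CellTiter-Glo 30 min RT; luminescence read; normalised to TOAB and DMSO controls.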

[16] = qHTS assay to identify small molecule agonists of the AP-1 signaling pathway (AID 1159526)
[17] = biological target: Vitamin D3 receptor (Homo sapiens) (UniProt P11473); assay: qHTS assay to identify small molecule agonists of the vitamin D receptor (VDR) signaling pathway (AID 743222)
Chain of Vitamin D3 receptor (Homo sapiens) (P11473 whole entry, looked up): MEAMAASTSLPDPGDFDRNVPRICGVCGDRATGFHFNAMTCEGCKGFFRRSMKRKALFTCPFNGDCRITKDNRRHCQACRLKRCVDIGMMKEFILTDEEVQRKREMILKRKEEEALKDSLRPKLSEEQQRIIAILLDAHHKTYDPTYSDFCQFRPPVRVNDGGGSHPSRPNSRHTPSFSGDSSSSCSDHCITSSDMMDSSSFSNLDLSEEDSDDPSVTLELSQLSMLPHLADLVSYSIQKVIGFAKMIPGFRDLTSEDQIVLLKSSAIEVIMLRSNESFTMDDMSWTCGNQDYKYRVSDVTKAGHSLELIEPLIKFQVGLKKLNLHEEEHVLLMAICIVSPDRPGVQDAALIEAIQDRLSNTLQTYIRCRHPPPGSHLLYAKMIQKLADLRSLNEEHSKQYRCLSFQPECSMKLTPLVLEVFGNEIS
Outline: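 VDR-bla cells plated 4 h at 37 C, then exposed to compounds for 16 h at 37 C. Beta-lactamase reporter activity measured by fluorescence after 2 h room-temperature loading with LiveBLAzer B/G FRET substrate.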

[18] = biological target: Vitamin D3 receptor (Homo sapiens) (UniProt P11473); assay: qHTS assay to identify small molecule antagonists of the vitamin D receptor (VDR) signaling pathway (AID 743223; active = well fitted inhibition curve with a large enough effect in the signal ratio in the repeat runs, not every such curve was filed as active; the % refers to the signal ratio)
Outline: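 Antagonist mode: compound added to VDR-bla cells alongside agonist 1alpha,25-dihydroxyvitamin D3 (3 nM final), incubation 16 h at 37C. Read-out is LiveBLAzer FRET fluorescence, 2 h at room temperature.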

[19] = qHTS assay to identify small molecule agonists of the vitamin D receptor (VDR) signaling pathway - cell viability counter screen (AID 743224; active = well fitted curve in the direction sought with a large enough effect in the repeat runs; an effect the other way counts as inactive or inconclusive)
Outline: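 VDR-bla cells, 4 h after plating, exposed to compounds for 16 h at 37C; viability then read in the same wells as CellTiter-Glo luminescence after 30 min at room temperature, following the bla FRET read.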

[20] = qHTS assay to identify small molecule antagonists of the retinoid-related orphan receptor gamma (ROR-gamma) signaling pathway - cell viability counter screen (AID 1159520; active = well fitted curve in the direction sought with a large enough effect in the repeat runs; an effect the other way counts as inactive or inconclusive; also: nearly all actives have a fitted effect of over 50% in size)
Outline: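 Tet-on ROR gamma CHO cells (1,000/well) were plated 4 hr, given compounds in DMSO for 2 hr at 37 C, then induced with 1 uM final doxycycline for 16 hr. Viability was read as ATP by CellTiter-Glo luminescence after 30 min.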

Measured: Potency

ClC(Br)Br
not listed: [17] | [18] | [19] | [20]
inactive: all other assays above

Cc1ncc2n1-c1ccc(Cl)cc1C(c1ccccc1F)=NC2
not listed: [2] | [4] | [5] | [7] | [20]
inactive: all other assays above

CSc1nc(N=[N+]=[N-])nc(NC(C)C)n1
not listed: [3] | [4] | [5] | [7] | [19] | [20]
inactive: all other assays above

CCN(CC)c1nc(C)cc(OP(=S)(OC)OC)n1
not listed: [5] | [6] | [7] | [16] | [18] | [20]
inactive: all other assays above

Nc1cnn(-c2ccccc2)c(=O)c1Cl
not listed: [1] | [2] | [5] | [7] | [18] | [20]
inactive: all other assays above

CN1CCC(O)(c2ccc(F)cc2)C(C(=O)c2ccc(F)cc2)C1 (stereo not given)
not listed: [5] | [7] | [9] | [18] | [20]
inactive: all other assays above

CCOP(=S)(OCC)Oc1ncn(-c2ccccc2)n1
not listed: [2] | [4] | [6] | [20]
inactive: all other assays above

COc1cc(OC)nc(NC(=O)NS(=O)(=O)c2ncccc2OCC(F)(F)F)n1
not listed: [12]
inactive: all other assays above

CC1(C)C(=O)NC(=O)NC1=O
not listed: [2] | [4] | [5] | [7] | [9] | [18] | [19] | [20]
inactive: all other assays above

O=C(Oc1ccc(Br)cc1)N1CCN2CCC1CC2
not listed: [5] | [7] | [14] | [19] | [20]
inactive: all other assays above

COP(=S)(OC)Oc1ccc(S(N)(=O)=O)cc1
not listed: [20]
inactive: all other assays above

Nc1cc2c3c(c1)C(c1ccccc1)=N[C@@H](NC(=O)c1cccnc1)C(=O)N3CC2
not listed: [5] | [6] | [7] | [18] | [20]
inactive: all other assays above

CC(CC(C#N)(c1ccccc1)c1ccccc1)N(C)C (stereo not given)
not listed: [1] | [3] | [6] | [16] | [20]
inactive: all other assays above

COC(=O)c1ccccc1S(=O)(=O)NC(=O)Nc1nc(C)cc(C)n1
not listed: [2] | [4] | [5] | [7] | [14] | [20]
inactive: all other assays above

Oc1c(Cl)cccc1Cl
not listed: [1] | [5] | [7] | [14]
inactive: all other assays above

COc1cc2c(cc1OC)[C@@]13CCN4CC5=CCO[C@H]6CC(=O)N2[C@H]1[C@H]6[C@H]5C[C@H]43
not listed: [2] | [4] | [5] | [7] | [20]
inactive: all other assays above

CCC(C)(C)c1cc(-n2nc3ccccc3n2)c(O)c(C(C)(C)CC)c1
not listed: [5] | [7] | [20]
inactive: all other assays above

COC(=O)c1c(C(F)F)nc(C(F)(F)F)c(C2=NCCS2)c1CC(C)C
not listed: [1] | [5] | [6] | [7] | [14] | [19]
inactive: all other assays above
